According to PubChem BioAssay (NCI):
This is part of a sample that, as a whole, favours compounds with a hit. Of some 83,000 tested, about 20% had one in any assay.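 Note: values are percent growth. 100 is the growth of untreated cells, values between 100 and 0 indicate rising inhibition; between -100 and 0 indicates cell death.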 The source made the active and inactive calls. Rule for the calls: active = growth percent below 10; inactive = the rest.

Key:
Test in all cases: NCI-60 one-dose screen, 48 h (100 = growth as untreated, 0 = no growth, -100 = all killed)
Settings in all cases: 10 µM unless noted
DU-145 prostate = system: DU-145 prostate
K-562 leukemia = system: K-562 leukemia
MALME-3M melanoma = system: MALME-3M melanoma
MDA-MB-231 breast = system: MDA-MB-231 breast
RXF 393 renal = system: RXF 393 renal
SF-268 CNS = system: SF-268 CNS
SF-295 CNS = system: SF-295 CNS
SF-539 CNS = system: SF-539 CNS
UACC-257 melanoma = system: UACC-257 melanoma
M14 melanoma = system: M14 melanoma

Measured: growth

Cc1cccc2c1S/C(=C/c1ccc([N+](=O)[O-])cc1)C2=O
inactive: DU-145 prostate 106% | K-562 leukemia 42.2% | MALME-3M melanoma 99.4% | MDA-MB-231 breast 103% | RXF 393 renal 140% | SF-268 CNS 103% | SF-295 CNS 89.8% | SF-539 CNS 101% | UACC-257 melanoma 108% | M14 melanoma 98.2%

COc1cccc(Cc2nn3cc(-c4ccccc4)nc3s2)c1
inactive: DU-145 prostate 94.4% | K-562 leukemia 27.7% | MALME-3M melanoma 96.2% | MDA-MB-231 breast 78.9% | RXF 393 renal 117% | SF-268 CNS 89.2% | SF-295 CNS 103% | SF-539 CNS 102% | UACC-257 melanoma 89.7% | M14 melanoma 84.1%

OC(COc1ccccc1Cl)CN1CCN(c2cccc(Cl)c2)CC1 (stereo unspecified)
inactive: DU-145 prostate 114% | K-562 leukemia 108% | MALME-3M melanoma 107% | MDA-MB-231 breast 89.3% | RXF 393 renal 118% | SF-268 CNS 105% | SF-295 CNS 105% | SF-539 CNS 101% | UACC-257 melanoma 93.4% | M14 melanoma 98.1%

COc1cc2cc(Oc3ccc(NC(=O)Nc4cccc(C(F)(F)F)c4)cc3)c(C)nc2cc1OCCN1CCOCC1
inactive: DU-145 prostate 33.5% | K-562 leukemia 11.6% | MALME-3M melanoma 55% | MDA-MB-231 breast 57.9% | RXF 393 renal 62% | SF-268 CNS 55.8% | SF-295 CNS 26.7% | SF-539 CNS 73.7% | UACC-257 melanoma 31% | M14 melanoma 34.3%

CC(=O)O.CN1[CH-]N(Cc2ccc(C#N)cc2)c2ccccc21.[Ag+]
inactive: DU-145 prostate 111% | K-562 leukemia 45.8% | MALME-3M melanoma 102% | MDA-MB-231 breast 110% | RXF 393 renal 117% | SF-268 CNS 109% | SF-295 CNS 110% | SF-539 CNS 106% | UACC-257 melanoma 81.2% | M14 melanoma 100%

CN1C(=O)CNC(=O)[C@H](NC(=O)c2nc3ccccc3cc2O)CSSC[C@H]1C(=O)NCCc1nc2ccccc2cc1O
inactive: DU-145 prostate 38.6% | MALME-3M melanoma 110% | RXF 393 renal 100% | SF-268 CNS 46.4% | SF-295 CNS 68.3% | SF-539 CNS 94.2% | UACC-257 melanoma 79.2%
active: K-562 leukemia 5.35% | M14 melanoma 6.87%

O=C(O)c1cn(C2CC2)c2cc(N3CCN(C(=O)Nc4nc(-c5ccc(Cl)cc5)cs4)CC3)c(F)cc2c1=O
inactive: DU-145 prostate 11.4% | RXF 393 renal 41.6% | SF-268 CNS 20.6% | SF-539 CNS 14.7% | M14 melanoma 18.2%
active: K-562 leukemia 8.49% | MALME-3M melanoma -20.2% | SF-295 CNS -3.25% | UACC-257 melanoma -12.5%

O=C(O)CCC/C=C\C[C@H]1C=CC(=O)/C1=C/C[C@@H](O)CCc1cccc(C(F)(F)F)c1
active: K-562 leukemia 3.71% | RXF 393 renal -65.7% | SF-268 CNS 3.06% | SF-295 CNS -40.4% | SF-539 CNS -1.94% | UACC-257 melanoma -5.2% | M14 melanoma -16.2%
inactive: DU-145 prostate 13.6% | MALME-3M melanoma 79.1%

N#Cc1c(-c2ccc(Cl)cc2)nc(NCCO)[nH]c1=O
inactive: DU-145 prostate 104% | K-562 leukemia 103% | MALME-3M melanoma 98.8% | RXF 393 renal 116% | SF-268 CNS 89.6% | SF-295 CNS 95.3% | SF-539 CNS 95.9% | UACC-257 melanoma 107% | M14 melanoma 94.6%

CCCCC[C@H](O)C/C=C1/C(=O)C=C[C@@H]1C/C=C\CCCC(=O)O
inactive: DU-145 prostate 67.8% | K-562 leukemia 30.1% | MALME-3M melanoma 116% | RXF 393 renal 87.9% | SF-268 CNS 67% | SF-295 CNS 93.7% | SF-539 CNS 92.8% | UACC-257 melanoma 85.8% | M14 melanoma 70.1%

O=C(O)c1cn(C2CC2)c2cc(N3CCN(C(=O)Nc4nc(-c5ccccc5)cs4)CC3)c(F)cc2c1=O
active: UACC-257 melanoma 9.92%
inactive: DU-145 prostate 17.2% | K-562 leukemia 17.1% | MALME-3M melanoma 23.9% | RXF 393 renal 42.7% | SF-268 CNS 23.3% | SF-295 CNS 10.6% | SF-539 CNS 21% | M14 melanoma 31.6%

COC(=O)CCC/C=C\C[C@H]1C=CC(=O)/C1=C/C[C@@H](O)CCc1cccc(C(F)(F)F)c1
inactive: MALME-3M melanoma 58.4%
active: DU-145 prostate 2.5% | K-562 leukemia 1.71% | RXF 393 renal -73.5% | SF-268 CNS -2.42% | SF-295 CNS -21.1% | SF-539 CNS -14.1% | UACC-257 melanoma -6.49% | M14 melanoma -32.4%

CC/C=C\C[C@@H]1C/C=C2/C(=O)C=C[C@H]2C/C=C\CCCC(=O)O1
active: DU-145 prostate -66.8% | K-562 leukemia -0.441% | MALME-3M melanoma -41.1% | RXF 393 renal -80.6% | SF-268 CNS -57.6% | SF-295 CNS -18.1% | SF-539 CNS -64.3% | UACC-257 melanoma -41.7% | M14 melanoma -48.8%

COC1=C(C)C(=O)c2c(c(CCCl)c3n2CCC3O)C1=O (stereo unspecified)
active: DU-145 prostate 1.19% | MALME-3M melanoma -55.7% | RXF 393 renal -53.7% | SF-268 CNS 9.6% | SF-295 CNS -12% | SF-539 CNS -28.8% | UACC-257 melanoma -44.8% | M14 melanoma -14.3%
inactive: K-562 leukemia 22%
